Test results: PubChem BioAssay AID1159580 (chemical genetic matrix, 2015)
Screen size: about 5,500 compounds; about 2,000 (36%) were called active. About 18% were inconclusive and are not listed. No stated cut-off is given here; in the data, active means normalized growth mostly below about 0.91 (no sharp cut-off); inconclusive means no clear call, values can overlap the other calls; inactive means mostly above about 0.92. The list shows a part of the results.

Assay: chemical genetic growth profiling, strain panel (AID 1159580);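 further: tested at 20 µM; growth read once vehicle control cultures reached saturation at 30 °C; 1 = growth at the plate median or of vehicle wells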
Settings: growth OD
[1] = S. cerevisiae deletion strains, locus YAL013W, strain DEP1, stronger effect = lower value
[2] = S. cerevisiae deletion strains, locus YBR229C, strain ROT2, stronger effect = lower value
[3] = S. cerevisiae deletion strains, locus YCL061C, strain MRC1, stronger effect = lower value
[4] = S. cerevisiae deletion strains, locus YDL101C, strain DUN1, stronger effect = lower value
[5] = S. cerevisiae deletion strains, locus YDR150W, strain NUM1, stronger effect = lower value
[6] = S. cerevisiae deletion strains, locus YEL061C, strain CIN8, stronger effect = lower value
[7] = S. cerevisiae deletion strains, locus YGR078C, strain PAC10, stronger effect = lower value
[8] = S. cerevisiae deletion strains, locus YHR030C, strain SLT2, stronger effect = lower value
[9] = S. cerevisiae deletion strains, locus YHR087W, strain rtc3, stronger effect = lower value
[10] = S. cerevisiae deletion strains, locus YJR043C, strain POL32, stronger effect = lower value
[11] = S. cerevisiae deletion strains, locus YJR075W, strain HOC1, stronger effect = lower value
[12] = S. cerevisiae deletion strains, locus YKL190W, strain CNB1, stronger effect = lower value
[13] = S. cerevisiae deletion strains, locus YLR039C, strain RIC1, stronger effect = lower value
[14] = S. cerevisiae deletion strains, locus YLR058C, strain SHM2 (second series), stronger effect = lower value
[15] = S. cerevisiae deletion strains, locus YLR085C, strain ARP6, stronger effect = lower value
[16] = S. cerevisiae deletion strains, locus YLR262C, strain YPT6, stronger effect = lower value
[17] = S. cerevisiae deletion strains, locus YML094W, strain GIM5, stronger effect = lower value
[18] = S. cerevisiae deletion strains, locus YMR219W, strain ESC1, stronger effect = lower value
[19] = S. cerevisiae deletion strains, locus YMR263W, strain SAP30, stronger effect = lower value
[20] = S. cerevisiae deletion strains, locus YNL153C, strain GIM3, stronger effect = lower value
[21] = S. cerevisiae deletion strains, locus YNL298W, strain CLA4 (second series), stronger effect = lower value
[22] = S. cerevisiae deletion strains, locus YNL322C, strain KRE1, stronger effect = lower value
[23] = S. cerevisiae deletion strains, locus YNR030W, strain Alg12, stronger effect = lower value
[24] = S. cerevisiae deletion strains, locus YOL006C, strain TOP1, stronger effect = lower value
[25] = S. cerevisiae deletion strains, locus YPL055C, strain LGE1, stronger effect = lower value
[26] = S. cerevisiae deletion strains, locus YPL241C, strain CIN2, stronger effect = lower value
[27] = S. cerevisiae deletion strains, locus YPR135W, strain CTF4, stronger effect = lower value
[28] = S. cerevisiae strains, strain wild type, stronger effect = lower value

Measured: normalized growth

CCOC(=O)C(=CNc1ccccc1N1CCOCC1)C(=O)OCC
inactive: [1] 0.96 | [2] 0.989 | [3] 0.978 | [4] 0.958 | [5] 0.939 | [6] 1 | [7] 0.963 | S. cerevisiae deletion strains, locus YGR229C, strain SMI1, stronger effect = lower value 0.978 | [8] 0.759 | [9] 0.999 | S. cerevisiae deletion strains, locus YJL187C, strain SWE1, stronger effect = lower value 0.979 | [10] 0.967 | [11] 0.991 | [12] 0.955 | [13] 0.9 | [14] 0.971 | [16] 0.915 | [17] 0.958 | [18] 0.981 | [19] 0.968 | [20] 0.986 | [21] 0.916 | [22] 0.975 | [23] 0.937 | [24] 0.825 | [25] 0.987 | [26] 0.938
active: [15] 0.722 | [27] 0.52

CCOC(=O)C(=CNc1cccc(C#N)c1)C(=O)OCC
inactive: [1] 1.01 | [2] 0.987 | [3] 1 | [4] 1 | S. cerevisiae deletion strains, locus YDL134C, strain PPH21, stronger effect = lower value 0.994 | [5] 0.992 | [6] 0.957 | [7] 1.01 | [8] 0.942 | [9] 0.973 | [10] 1.02 | [11] 0.981 | [12] 0.98 | [13] 0.988 | [14] 0.995 | [15] 0.977 | [16] 0.962 | [17] 0.963 | [18] 0.997 | [19] 1.01 | S. cerevisiae deletion strains, locus YNL128W, strain TEP1, stronger effect = lower value 1.01 | [20] 1.01 | [21] 0.999 | [22] 0.997 | [23] 1.03 | [24] 0.91 | [25] 0.934 | [26] 1.01 | [27] 1.03 | [28] 0.994

CCOC(=O)C(=CNNC(=O)c1ccccc1-n1cccc1)C(=O)OCC
inactive: [1] 0.993 | [2] 1.01 | [3] 1.01 | [4] 1.03 | [5] 1.01 | [6] 0.955 | [7] 1.01 | [8] 1.01 | [9] 0.974 | [10] 1.01 | [11] 1.01 | [14] 0.994 | [15] 0.996 | [16] 0.912 | [17] 0.997 | [18] 1.01 | [19] 1 | [20] 0.999 | [21] 1.01 | [22] 0.981 | [23] 1.02 | [24] 0.986 | [25] 0.975 | [26] 1.04 | [27] 1.04 | [28] 0.935
